Inconclusive results are not listed. Values without a mark were called inactive. Calls of active or inactive are those of the source. Calls follow the shape of the dose curve; as a rule, active = well fitted activation curve with a large enough effect; inconclusive = small, poorly fitted or top-dose-only effect; inactive = no such curve, though single readings can be large or run the other way.
Potency is read from the fitted curve at half-maximal effect.

The test can be described thus: Activators of T cell receptors: Hit Validation. As to activation: 0% is about no effect. Conditions: primary human leukocytes, cytokine release by HTRF, 48 h, TCR-stimulated with anti-CD3 beads; series mostly up to 46.1 µM; activation: at the top concentration. Put shortly:
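Primary human leukocytes incubated 48 hr with anti-CD3 beads plus compound, without co-stimulation. Secreted IL-2 quantified by HTRF (europium cryptate donor, d2 acceptor, 665 nm emission).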
(In general: TR-FRET usually uses a lanthanide donor and a delayed reading to cut background.)
On to `Cc1[nH]c2ccccc2c1C(=O)CSc1nnc(C2CC2)o1`, for which the “activation” value is 4.8%.

As for `C[C@@H]1O[C@@H](O[C@H]2[C@H](Oc3cc(O)c4c(c3)O[C@H](c3ccc(O)cc3)CC4=O)O[C@H](CO)[C@@H](O)[C@@H]2O)[C@H](O)[C@H](O)[C@H]1O`, the “activation” value was -5.16%.

Regarding `Cc1ccc(S(=O)(=O)N(C)/N=C/C=C/c2ccccc2)cc1`, the “activation” value is 8.67%. Regarding `Cc1ccc(NS(=O)(=O)c2ccc(C)c(C(=O)NCC(c3ccccc3)N(C)C)c2)cc1` (stereo not given), the “activation” value is 6.06%. On the same count and under the same terms, the figure for `CN1C(=O)c2ccccc2Sc2ccc(NC(=O)N3CCOCC3)cc21` is -1.97%. In the case of `CC1CCCC(C)N1C(=O)COC(=O)C12CC3CC(CC(Cl)(C3)C1)C2` (stereo not given), the “activation” value is 4.37%. Regarding `CCOc1cc(/C=N/NC(=S)Nc2ccccc2C(F)(F)F)ccc1OCC(=O)N1CCOCC1`, the “activation” value is 5.35%. Consider `Cc1ccc(S(=O)(=O)NC23CC4CC(CC(C4)C2)C3)cc1`, for which the “activation” value was 4.65%. The same measure, in the same setting: the figure for `CC1(NC(=O)CCNC(=O)c2ccc(C(C)(C)C)cc2)CCS(=O)(=O)C1` (stereo not given) is 6.9%; for `CC(=O)c1cccc(S(=O)(=O)N2CCC(C(=O)Nc3cccc(C(=O)NC4CC4)c3)CC2)c1` it is 2.12%; for `CC1(C)Cc2cccc(OCC(=O)NCc3ccc(F)cc3)c2O1` it is 4.68%. Turning to `COc1cc(C)c(NC(=S)NCCCN2CCOCC2)cc1OC`, the “activation” value is 13.1%. Same read-out and setting: the figure for `CN=c1nc(-c2ccccc2)n(-c2ccccc2)s1` is 12.5%. On to `S=c1[nH]c2ccccc2n2c(=S)[nH]nc12`, for which the Potency is 11.2 µM (active). Consider `CCOC(=O)C1CCCN(C(=O)c2cccc(S(=O)(=O)N3CCCC3)c2)C1` (stereo not given), for which the “activation” value was -2.23%. As to `Cc1n[nH]c(C)c1S(=O)(=O)N1CCCC(C(=O)Nc2nccs2)C1` (stereo not given), the “activation” value was -0.963%. `COc1ccc(C(=O)COC(=O)c2sc(C)nc2C)cc1OC`: the “activation” value was 5.32%. Turning to `CC(=O)c1cccc(NC(=O)C(C)OC(=O)c2cccc(S(=O)(=O)N3CCN(C)CC3)c2)c1` (stereo not given), the “activation” value was 8.26%.

As to `O=S(=O)(Nc1cc(Cl)ccc1-n1cncn1)c1ccc(F)cc1`, the “activation” value was 7.59%. For the compound `CN(CC(=O)NCC(=O)Nc1ccc(F)cc1)C1CCS(=O)(=O)C1` (stereo not given), the “activation” value was 4.94%. On to `Cc1ccc(C(=O)NNC(=O)COC(=O)COc2ccccc2C#N)cc1`, for which the “activation” value was 2.22%.

As to `COc1cc(C(=O)Nc2ccn(C)n2)ccc1OC(F)F`, the “activation” value is 6.29%. As to `CCOC(=O)c1c(NC(=O)c2ccc(N3C(=O)C4C5C=CC(C5)C4C3=O)cc2)sc2c1CCCC2` (stereo not given), the “activation” value was -5.99%.

As to `CCC(/C=C1\Sc2ccc(OC)cc2N1CCO)=C\c1sc2ccc(OC)cc2[n+]1CCO`, the Potency was 9.96 µM (active).

In the case of `COc1ccc(Cl)cc1NC(=O)CN1C(=O)NC(C)(Cc2ccc(OC)c(OC)c2)C1=O` (stereo not given), the “activation” value was 5.98%.

With `O=C1c2ccccc2C(=O)N1CCCC(=O)N1CCCc2ccccc21`, the “activation” value is 0.64%.

Regarding `CCOC(=O)c1ncn2c1[C@@H]1CCNC1C(=O)c1cc(OC)ccc1-2` (stereo not given in full), the “activation” value is -4.11%. For the compound `CCN(CC)CC(=O)c1c(N)n(Cc2ccccc2)c(=O)n(C)c1=O`, the “activation” value was 5.63%. On the same count and under the same terms, then `COc1ccc(C(=O)/C=C(\C)Nc2ccc(NC(C)=O)cc2)cc1`, with -0.292%; and `Cc1ncc[nH]1`, with -7.21%.
